An excerpt weighted towards active compounds, which were near 10% of everything screened.
G9a inh = G9a (human) methyltransferase inhibition; Q96KQ7; G9a H3K9 monomethylation, AlphaScreen, 2 h; Potency, µM (titrated, usually from 102 µM), without a hit: at the highest dose activity, negative = inhibition, most hits filed as inhibitors; hit rate 8.8% among 350,000; AID 504332; note: % is set by controls: 0 for no effect and ±100 for the full control effect; nearly all actives have a fitted effect of over 75% in size
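AlphaScreen detection with an anti-monomethyl H3K9 antibody quantified product after a 2 h room-temperature reaction containing 500 nM biotinylated H3K9 peptide, 20 µM SAM and 20 nM enzyme, which had been preincubated 15 min with compound.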
JMJD2A Tudor inh = JMJD2A Tudor domain (human) inhibition | AID 504339 | Potency, µM (top dose mostly 114 µM), for inactives: at the highest dose activity change, negative = inhibition, hits mostly inhibitors | hit rate 4.4% among 390,000 | AlphaScreen JMJD2A-Tudor / H3K4me3 peptide binding | O75164; note: % is set by controls: 0 for no effect and ±100 for the full control effect; nearly all actives have a fitted effect of over 50% in size
BAZ2B inh = inhibitors of human BAZ2B bromodomain. AID 504333. hit rate 4.4% among 360,000. Q9UIF8. AlphaScreen BAZ2B-H3K14Ac peptide displacement. Potency, µM (highest dose often 114 µM), for the others: top-dose activity change, negative = inhibition, actives largely listed as inhibitors; note: % is set by controls: 0 for no effect and ±100 for the full control effect; nearly all actives have a fitted effect of over 60% in size
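BAZ2B (50 nM) with biotin-H3(5-23)K14Ac peptide (50 nM) in PBS pH 7.4, 0.01% Tween-20, preformed 30 min, then compound 30 min at room temperature; top concentration 110uM. AlphaScreen streptavidin donor/nickel chelate acceptor beads (10 ug/mL final), 20 min dark, signal read.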
GLS inhibitor = blocks human kidney-isoform glutaminase activity. GLS enzymatic activity, qHTS titration. Potency, µM (series often up to 45.5 µM), for the others: top-dose activity change, negative = inhibition, usual class: inhibitors. hit rate 0.21% among 410,000; note: % is set by controls: 0 for no effect and ±100 for the full control effect
Target sequence (O94925 whole entry, looked up, canonical isoform): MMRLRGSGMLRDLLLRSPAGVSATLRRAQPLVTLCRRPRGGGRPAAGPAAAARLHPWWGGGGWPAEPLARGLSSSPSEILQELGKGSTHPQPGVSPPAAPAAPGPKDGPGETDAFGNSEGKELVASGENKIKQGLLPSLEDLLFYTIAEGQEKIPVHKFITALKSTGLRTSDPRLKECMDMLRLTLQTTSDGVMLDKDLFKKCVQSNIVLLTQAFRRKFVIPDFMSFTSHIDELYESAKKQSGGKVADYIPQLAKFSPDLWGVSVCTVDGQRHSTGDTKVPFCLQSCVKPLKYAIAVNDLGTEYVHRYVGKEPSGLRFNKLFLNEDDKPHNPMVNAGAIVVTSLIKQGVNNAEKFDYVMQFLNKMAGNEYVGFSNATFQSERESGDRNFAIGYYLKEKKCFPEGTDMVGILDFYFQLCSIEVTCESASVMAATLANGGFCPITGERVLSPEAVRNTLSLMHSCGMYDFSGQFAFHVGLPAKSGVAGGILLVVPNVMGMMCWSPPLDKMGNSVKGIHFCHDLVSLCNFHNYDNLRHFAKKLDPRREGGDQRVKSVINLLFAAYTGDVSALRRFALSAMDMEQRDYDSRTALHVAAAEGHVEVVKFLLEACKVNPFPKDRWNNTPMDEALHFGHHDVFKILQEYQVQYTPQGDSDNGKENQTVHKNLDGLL
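Enzyme dispensed in phosphate buffer (45 mM, pH 8.2, 0.02% Tween-20), compounds pinned in, then 1 mM L-glutamine solution and the glutamate oxidase–HRP–Amplex Red mix added; fluorescence read immediately and again after 30 min at room temperature.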
HP1b chromo inh = blocks HP1-beta chromodomain binding to methylated histone tails. hit rate 0.56% among 390,000. AID 540317. P83916. AlphaScreen HP1-beta / biotin-H3K9me3 peptide binding. Potency, µM (series often up to 114 µM), for the others: top-dose activity change, negative = inhibition, actives largely listed as inhibitors; note: nearly all actives have a fitted effect of over 70% in size
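HP1-beta protein (50 nM final) preincubated 30 min at room temperature with biotinylated H3(1-18)K9me3 peptide (50 nM) in PBS pH 7.4, 0.01% Tween-20, then compound added for 30 min. AlphaScreen streptavidin donor/nickel chelate acceptor beads (10 ug/mL final), 30 min dark, luminescence read.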
* marks the source's active call; other numbers are inactive results; u = inconclusive; x = not tested or not shown; ! = not active in a repeat; [ ] = another dose, or the depositor's remark. Calls come from the whole dose curve; as a rule, active = well fitted curve in the direction sought with a large enough effect; inconclusive = small, poorly fitted or top-dose-only effect, or another doubt; inactive = no such curve, though single readings can be large; an effect the other way counts as inactive or inconclusive. Potency is the fitted concentration of half-maximal effect.

SMILES	G9a inh	JMJD2A Tudor inh	BAZ2B inh	GLS inhibitor	HP1b chromo inh
Cn1cccc1Cc1nnc(SCC(=O)NC2CCCCC2)n1CCc1ccccc1	45µM*	u	-39%	-2%	25%
Cc1ccc(NC(=O)CSc2nnc(-c3cccs3)n2Cc2ccco2)cc1	x	u	u	-7%	-8%
COc1cccc(NC(=O)CSc2nn3c(=O)c(C)nnc3s2)c1	83%	u	6%	3%	71%
CSC(=NCc1ccc(F)cc1)NS(=O)(=O)c1cccs1	-13%	-9%[57.1 µM]	7%	-10%	69%
Cc1ccccc1Cc1n[nH]c(=S)n1N	2.5µM*	2.8µM*	-31%	2%	u
Cc1cccc(Oc2ccccc2NC(=O)C2=COCCO2)c1	-3%[12.7 µM]	4%	32%	-9%	49%
CC(NCc1ccc([N+](=O)[O-])cc1)C1COc2ccccc2O1 (configuration not stated)	u	7.9µM*	50µM*	-2%	u
COc1ccc2[nH]c3c(c2c1)CCn1c-3nc2sc(C(=O)Nc3ccccc3)c(C)c2c1=O	14%[59 µM]	x	2%	x	x
COC(=O)C(C)N1CCC(=O)c2ccccc2S1(=O)=O (configuration not stated)	30%[59 µM]	-8%	3%	-6%	26%
Cc1ccc(NC(=O)CN(C)C(=O)CSc2nc3ccccc3c(=O)n2CCO)cc1	u	-3%	7%	12%	30%
Cc1ccc(N2CC(C(=O)N/N=C/c3cccc([N+](=O)[O-])c3)CC2=O)cc1 (configuration not stated)	-3%[59 µM]	-8%	5%	3%	25%
COc1ccc(CCNC(=O)Nc2nnc([C@@H]3C[C@H](O)[C@@H](CO)O3)s2)cc1OC	x	x	x	-1%	x
Oc1cccc(Nc2c3ccccc3nc3ccccc23)c1	40µM*	u	u	-2%	-7%
O=C(COc1cccc2cccnc12)NNC(=S)Nc1ccccc1	18µM*	x	2%	x	x
O=C(O)COc1ccc(/C=N/NC(=O)c2ccc(-c3csc(Nc4ccc(Cl)cc4)n3)cc2)cc1	-105%[59 µM]	8.9µM*	4µM*	u	20µM*
O=[N+]([O-])c1cc(-c2csc(NCCc3nc4cc(C(F)(F)F)ccc4n3CCCO)n2)ccc1Cl	x	45µM*	x	-7%	2%
COc1ccc(CCC(=O)N2CCN(S(=O)(=O)c3cccs3)CC2)cc1	45µM*	-17%	2%	-1%	14%
COC(=O)c1ccc(Sc2ccc(C)cc2)c(N)c1	-39%[12.7 µM]	63%	54%	-24%	41%
O=C(Nc1ccccc1C(=O)OCc1cc(=O)n2c3c(sc2n1)CCCC3)c1ccccc1	-3%[12.7 µM]	0%	-3%	9%	33%
COc1ccc(C(=O)Nc2ccc(NC(=O)c3cccc(F)c3)cn2)cc1	45µM*	u	u	-2%	98%
COc1ccc(-c2cnnn2-c2ccc(NC(=O)/C=C/c3ccc(OC)c(OC)c3)cc2)cc1	50µM*	-19%	-3%	0%	u
Cc1c(Cc2ccc3c(c2)OCO3)sc(NC(=O)C2CC2)c1C(N)=O	3.5µM*	u	-33%	5%	-23%
CCOC(=O)C1=NNC(C(=O)c2ccc(C)cc2)C1c1ccc(OC)cc1 (configuration not stated)	50µM*	-12%	-33%	-2%	20%
Cc1ccc(S(=O)(=O)N2CCCCC2)cc1NC(=O)Cn1ccc(C(F)(F)F)n1	22%	-11%	0%	-20%	33%
COc1ccc(C(=O)Nc2nc3n(n2)C(c2ccccc2)C=C(c2ccccc2)N3)cc1 (configuration not stated)	25µM*	79µM*	22µM*	4%	39%
SMILES	G9a inh	JMJD2A Tudor inh	BAZ2B inh	GLS inhibitor	HP1b chromo inh
Cn1cnc([N+](=O)[O-])c1SCCO	22µM*	-12%	-14%	-1%	27%
COc1cccc(-n2c(SC)nnc2-c2cnccn2)c1	-10%[59 µM]	-1%	-18%	-5%	22%
COC(=O)c1sc(=S)n(-c2ccccc2OC)c1N	35µM*	44%	-6%	10%	15%
CN1Cc2c(N)cccc2C(c2ccccc2)C1 (configuration not stated)	14µM*!	-21%	0%	11%	41%
COc1ccc(/C=N/n2cc(-c3ccccc3)nc2N)cc1	-1%[59 µM]	-34%	1%	1%	9%
O=C(CSc1nnc(-c2ccco2)c(-c2ccco2)n1)c1ccccc1	7%	45µM*	-1%	-17%	u
CC(C)=CCC12Oc3cc(O)ccc3C1(O)Oc1cc(O)c([C@H]3C=C(C)CC(c4ccc(O)cc4O)[C@H]3C(=O)c3ccc(O)cc3O)c(O)c1C2=O (some centres not stated)	x	40µM*	x	-9%	-11%
COC(=O)CCC(=O)OC1(C)C(=O)C2=CN(C3CCCC3)C(c3ccc(OC)cc3)=CC2=C(Br)C1=O (configuration not stated)	1%[12.7 µM]	56µM*	45µM*	0%	u
COc1cc(NS(=O)(=O)c2cc3[nH]c(=O)[nH]c3cc2C)cc(OC)c1OC	15%[59 µM]	-17%	3%	4%	18%[57 µM]
CC(=O)NCC(=O)OC(C)C(=O)Nc1ccc(C(C)=O)cc1 (configuration not stated)	20%[59 µM]	-20%[57.1 µM]	-3%	2%	57%
C(=N\Nc1nc2ccccc2[nH]1)/c1ccc2c(c1)OCO2	-7%	-35%	-21%	46%	14%
Cc1coc2c1C(=O)C(=O)c1c-2ccc2c(C)cccc12	u	35µM*	35µM*	5%	u
CCOc1ccc(NC(=O)CSC2=Nc3ccccc3C3=NC(CC(=O)NCc4ccco4)C(=O)N23)cc1 (configuration not stated)	-21%[59 µM]	-20%	-21%	-11%	16%
CC1CCN(S(=O)(=O)c2ccc3c(c2)c(=O)c(C(=O)NCc2ccco2)cn3C)CC1	79µM*	-22%	-13%	11%	5%
COc1ccc(C2Nc3ccccc3C(=O)N2Cc2ccccn2)cc1COc1ccc(NC(C)=O)cc1 (configuration not stated)	x	56µM*	x	x	x
O=C(Nc1cc(S(=O)(=O)N2CCOCC2)ccc1N1CCCC1)c1ccc2c(c1)S(=O)(=O)c1ccccc1C2=O	x	u	u	7.9µM*	4µM*
COc1ccc(Br)cc1CN1CCN(C(=O)c2ccc(OC)c(OC)c2)CC1	16µM*	14µM*	50µM*	-6%	u
CC(Sc1nnc(CC(C)c2ccccc2)n1N)C(N)=O (configuration not stated)	13%	2%	-24%	-9%	52%
O=C(NCc1ccc(Cl)cc1)c1cc2ccccn2n1	19%	-6%	-3%	-2%	53%
Cn1c(/C=N/Nc2nc3ccccc3[nH]2)nc2ccccc21	-42%	u	32µM*	-2%	21%
